What all share (test): NCI-60 one-dose screen, 48 h (100 = growth as untreated, 0 = no growth, -100 = all killed)
What all share (details): 10 µM unless noted

Experiment [1] has as its system HCT-15 colon.
For experiment [2], the system named is HT29 colon.
Experiment [3] deals with SNB-75 CNS.
The subject of experiment [4] is SNB-19 CNS.
Experiment [5] relates to U251 CNS.
Experiment [6] has as its system PC-3 prostate.
In experiment [7] the test system is SK-MEL-5 melanoma.
Experiment [8] concerns UACC-62 melanoma.
The test system of experiment [9] is LOX IMVI melanoma.
Experiment [10] has as its system SK-MEL-28 melanoma.
Experiment [11] concerns SK-MEL-2 melanoma.
Experiment [12] concerns EKVX NSCLC.
In experiment [13] the test system is SN12C renal.
The test system of experiment [14] is UO-31 renal.
The test system of experiment [15] is TK-10 renal.
Experiment [16] concerns ACHN renal.
Experiment [17] deals with CAKI-1 renal.
Experiment [18] concerns A498 renal.
The test system of experiment [19] is CCRF-CEM leukemia.
Experiment [20] deals with MOLT-4 leukemia.

Molecules are shown by their SMILES. The panel holds about 83,000 compounds, 20% with a hit somewhere; the sample as a whole holds those more often.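 Values shown are percent growth following 48 h exposure of cells in 96-well plates to a single concentration of compound; below 10 was considered active.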 Values without a mark were called inactive. Active and inactive are the calls of the source.

Regarding `Cc1[nH]c(C(=O)Nc2cccc(OC3CCNCC3)c2)c(Cl)c1Cl`, the growth in [1] was 51%; in experiment [2], -36.2% (active); in experiment [3], 82.3%; in experiment [4], 74.6%; in [5] it was 63.9%; in [6], 62.9%. Also, the growth is 85.5% in [7]; -55.7% (active) in experiment [8]; 40.9% in [9]; -63.5% (active) in [10]; 88.4% in experiment [11]; 86.1% in experiment [12]. Also, the growth in [13] was 70.3%; in [14] it was 67.1%; in experiment [15] it was 123%; in [16], 62.8%; in experiment [17], 70.3%; in [18], 25.1%. For the same compound, the figures for the growth in experiment [19] and in [20] were 55.3% and 41.5%, respectively.

In the case of `CCOc1ccc(/C=N\N=C\c2ccc(OCC)cc2)cc1`, the growth in [1] was 7.98% (active); in experiment [2] it was 34.5%; in experiment [3], 112%; in experiment [4], 98.3%; in experiment [5] it was 74.4%; in experiment [6], 67.1%. In addition, the growth in experiment [7] was 88.3%; in experiment [8], 79.9%; in experiment [9], 70.5%; in [10], 105%; in experiment [11] it was 39.3%; in experiment [12], 103%. The growth was 80.4% in experiment [13]; 79% in experiment [14]; 86.8% in experiment [15]; 9.41% (active) in experiment [16]; 46.3% in [17]; 108% in [18]. Further, the growth in experiment [19] is 118%; in experiment [20], 81%.

`CCOC(=O)n1cc(-c2nonc2-c2cn(C)c3ccccc23)c2ccccc21`: the growth in [1] is 31.2%; in [2], 12.8%; in [3] it was 16.3%; in experiment [4] it was 35.3%; in experiment [5], 26.7%; in experiment [6], 48.1%. For the same compound, the growth in experiment [7] was 46.3%; in [8], 30.6%; in experiment [9] it was 41.7%; in experiment [10] it was 57.4%; in experiment [11] it was 37.3%; in [12] it was 55.7%. For the same compound, the growth was 45.1% in [13]; 42.9% in experiment [14]; 63.2% in experiment [15]; 43.2% in experiment [16]; 29.4% in experiment [17]; 15.2% in experiment [18]. For the same compound, the growth in experiment [19] is 21.6%; in [20], 23.2%.

In the case of `CCN1C(=O)N(CC)C2C1NN=c1s/c(=C\c3ccccc3Br)c(=O)n12` (stereo not drawn), the growth in experiment [1] was 8.51% (active); in experiment [2] it was 4.72% (active); in experiment [3] it was 10.1%; in experiment [4] it was 26.8%; in [5] it was 5.61% (active); in experiment [6], 23.2%. The growth was -17.6% (active) in experiment [7]; 24.5% in experiment [8]; 16.3% in experiment [9]; 57.4% in experiment [10]; 51.1% in experiment [11]; 47.7% in experiment [12]. The growth in experiment [13] was 24.8%; in [14], 36.2%; in experiment [15], 70.9%; in experiment [16] it was 26.1%; in experiment [17], 24.7%; in experiment [18], -1.67% (active). Moreover, the growth in experiment [19] is 14.5%; in experiment [20], 15.2%.

For `COC(=O)c1ccc2c(c1)c1c(C)c3ccncc3c(C)c1n2C`, the growth was 18.6% in [1]; 12.4% in experiment [2]; 22% in experiment [3]; 29% in experiment [4]; 20.9% in experiment [5]; 31.8% in experiment [6]. Also, the growth in experiment [7] was 14.5%; in [8] it was 3.04% (active); in experiment [9], 4.81% (active); in [10] it was 35.4%; in experiment [11], 13.9%; in [12], 34.3%. For the same compound, the growth was 36.1% in [13]; 11.9% in [14]; 32.7% in [15]; 14.8% in [16]; 13% in experiment [17]; -0.17% (active) in experiment [18]. Moreover, the growth was 30.4% in [19] and 12.9% in experiment [20].

For `CC(=O)N(Cc1ccccc1)c1nc2ccc(O)c(CN(C)C)c2s1`, the growth in experiment [1] is 97.8%; in experiment [2], 109%; in [3], 79.2%; in [4], 100%; in [5], 96.2%; in experiment [6], 90.2%. For the same compound, the growth in experiment [7] was 99%; in experiment [8] it was 93.7%; in experiment [9], 94.1%; in [10], 107%; in experiment [11] it was 108%; in [12], 89%. The growth in [13] was 99.2%; in experiment [14], 77%; in experiment [15] it was 99.6%; in [16], 96.8%; in experiment [17], 82.8%; in [18] it was 66%. The values for the growth in [19] and in experiment [20] were 106% and 112%, respectively.

As to `COc1cc(/C=N/Nc2ccccc2F)cc(OC)c1OC`, the growth in experiment [1] was 89.2%; in experiment [2] it was 93.6%; in experiment [3], 103%; in experiment [4], 98.3%; in experiment [5], 93.3%; in experiment [6], 88.7%. The growth in experiment [7] was 102%; in experiment [8], 65.7%; in experiment [9], 65.7%; in experiment [10] it was 110%; in experiment [11], 90.2%; in experiment [12], 87.4%. Besides, the growth in [13] was 97.1%; in [14] it was 68.8%; in experiment [15], 157%; in experiment [16], 81.3%; in [17], 50.8%; in experiment [18], 92.8%. Besides, the growth was 75.2% in experiment [19] and 83.9% in experiment [20].

Consider `CCn1cc(C(=O)N/N=C/c2ccc(Br)cc2)c(=O)c2cc(F)c(N3CCNC(C)C3)c(F)c21` (stereo not drawn), for which the growth in [1] was -18.9% (active); in [2], -31.7% (active); in [3] it was 85.6%; in experiment [4] it was 54.5%; in [5], 1.38% (active); in experiment [6], 68.3%. Also, the growth was 82.4% in experiment [7]; 101% in experiment [8]; -78.2% (active) in experiment [9]; 91.2% in [10]; 97.7% in experiment [11]; 86.9% in [12]. The growth in experiment [13] was 52.2%; in [14] it was 68.4%; in [15], 99.6%; in [17], 68.5%; in experiment [18], 98%; in experiment [19] it was 29.7%.

For the origin of these results see PubChem BioAssay (NCI).
